Experimental data from PubChem BioAssay.
Several values for one entry are separate records, joined by “and”; a condition that tells them apart may be missing. Identical values can stand only once. Activity calls are given as the source filed them. Cut-off read from the data, not from the text of the source, unless noted: active = parasite load remaining mostly below about 12% (no sharp cut-off); inactive = mostly above about 10%.

Key:
[1] = glutamate transport activators, MN-1 cells, MN-1 cell line (AID 1612); details: MN-1 motor neuron cells, stronger effect = higher value;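 note: tested at 1 µM final; 0% = mean of DMSO vehicle wells on each plate; positive means more glutamate uptake than control and negative means less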
[2] = GFP-Q80 aggregate reduction, neuronal-like cells, cell-based, NGF-treated PC12, GFPQ80 (AID 1614); details: PC12 NGF-treated GFP-polyQ80 inclusion reduction;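 note: lower means fewer inclusions and 0 means no inclusions at all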
[3] = 75Q-TubH aggregate inhibition, S. cerevisiae, yeast (AID 1616); details: S. cerevisiae 75Q-TubH polyglutamine aggregation suppression; stronger effect = higher value
[4] = compounds altering viability of human ES cells (AID 493140; call rule not given here;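 note: cells exposed to compounds for four days before counting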); details: human embryonic stem cell survival screen; stronger effect = higher value
[5] = P. berghei load reduction in hepatocytes – cell-based, HepG2, luciferase luminescence, HepG2 viability, primary screen (AID 624349);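 note: 100% = mean of DMSO negative control wells on the same plate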; details: P. berghei liver stage in HepG2, luciferase luminescence, concentration not given here; parasite load remaining: stronger effect = lower value; viability: measured here: HepG2 viability without parasites
[6] = Wnt pathway potentiators raising nuclear beta-catenin – imaging, WNT3A-conditioned medium, mouse C2C12, NPC library, primary screen (AID 1117326; in the data active = nuclear beta-catenin stimulation mostly above about 4.2%, no sharp cut-off; inactive = mostly below about 10%); details: stronger effect = higher value
[7] = signal quenchers or enhancers, Cy5 substrate/SSB – biochemical, NIH Clinical Collection, E. coli SSB, artefact control for HCV NS3 helicase inhibitor project (AID 743268; call rule not given here); details: Cy5-oligo bound E. coli SSB, fluorescence interference
[8] = system: Hepatitis C virus NS3 helicase; assay: blockers of NS3h binding to DNA – biochemical, fluorescence polarization, NIH Clinical Collection, primary screen (AID 743270; call rule not given here); details: NS3 helicase binding to Cy5-dT15 DNA, stronger effect = higher value, concentration not given here
[9] = molecular target: Single-stranded DNA-binding protein (Escherichia coli (strain K12)) (UniProt P0AGE0); assay: SSB-ssDNA binding inhibitors – biochemical, fluorescence polarization, NIH Clinical Collection, counter-screen for HCV NS3 helicase inhibitor project (AID 743271; in the data active = inhibition above about 28%); details: E. coli SSB-DNA binding, stronger effect = higher value, concentration not given here
[10] = compounds distorting NS3 helicase fluorescence signal – biochemical, NIH Clinical Collection, artefact control for HCV NS3 helicase inhibitor project (AID 743272; call rule not given here;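 note: HCV NS3 helicase with a Cy5 labelled single stranded DNA probe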); details: fluorescence interference counterscreen, HCV NS3 helicase assay; stronger effect = lower value
[11] = system: Neuropilin-2 / VEGF-C interaction (human); assay: small molecules blocking Neuropilin-2/VEGF-C interaction – biochemical, microplate binding format, z-score (AID 743281; call rule not given here); details: microplate NRP2/VEGF-C binding assay; stronger effect = lower value
[12] = system: Hepatitis C virus NS3 helicase; assay: blockers of NS3h binding to ssDNA – biochemical, fluorescence polarization, LOPAC1280 library, primary screen (AID 687035; in the data active = inhibition above about 37%); details: Purified HCV NS3 helicase, Cy5-dT15 ssDNA binding fluorescence polarization; stronger effect = higher value; concentration not given here
[13] = compounds altering Cy5-DNA-NS3h complex signal – biochemical, LOPAC1280, artefact control for HCV NS3 helicase inhibitor project (AID 687037; call rule not given here); details: Cy5-DNA-NS3h complex fluorescence interference counterscreen

Row | Structure (SMILES) | glutamate uptake change [1] [%] | inclusion score [2] | aggregation suppression score [3] | survival [4] | parasite load remaining [5] | viability [5] | nuclear beta-catenin stimulation ([6]; at 10 µM) | nuclear beta-catenin stimulation ([6]; stimulation, at 2 µM) [%] | fluorescence ratio [7] | inhibition [8] | inhibition [9] | fluorescence ratio [10] | z-score [11] | inhibition [12] | fluorescence ratio (interference) [13]
1 | CCOC(=O)c1ccc(N)cc1 | 13.1 | 1.5 | 1.18 | 3.58 (inactive) | 108% (inactive) and 105% (inactive) and 49.4% (inactive) | 103% and 76.4% and 98.1% | 0.3% (inactive) | 1.2 |  |  |  |  |  |  | 
2 | Cc1nnc(NS(=O)(=O)c2ccc(N)cc2)s1 | 17.5 | 2 | 1.24 | 5.75 (inactive) | 77.8% (inactive) and 214% (inactive) and 50.9% (inactive) | 95.4% and 74.4% and 104% | -0.1% (inactive) | 1.2 |  |  |  |  |  |  | 
3 | Cc1ncc([N+](=O)[O-])n1CCO | 20.8 | 2 | 0.969 | 10.8 (inactive) |  |  | -0.2% (inactive) | 0.7 | 0.95 (inactive) | -2.77% (inactive) | 4.52% (inactive) | 0.88 (inactive) | -0.317 (inactive) |  | 
4 | NS(=O)(=O)c1cc(C(=O)O)c(NCc2ccco2)cc1Cl | -10.7 | 2 | 0.957 | 10.1 (inactive) |  |  | 0.5% (inactive) | 1.3 | 0.95 (inactive) |  |  | 0.89 (inactive) |  |  | 
5 | CCCCOC(=O)c1ccc(N)cc1 | 19.2 | 2 | 0.439 | 0.75 (inactive) | 111% (inactive) and 65.2% (inactive) | 96.4% and 75.1% and 101% | -0.2% (inactive) | 1 |  |  |  |  |  |  | 
6 | NS(=O)(=O)c1cc2c(cc1Cl)NC(CSCc1ccccc1)=NS2(=O)=O | -3.22 | 2 | 1.51 | 3.08 (inactive) | 72.5% (inactive) and 98.3% (inactive) and 56.3% (inactive) | 97% and 76.2% and 98.6% | -0.6% (inactive) | 0.7 |  |  |  |  |  |  | 
7 | Cc1ccccc1N1C(=O)c2cc(S(N)(=O)=O)c(Cl)cc2NC1C (stereo unspecified) | 2.13 | 2 | 1.18 | 25.6 (inactive) |  |  | -0.4% (inactive) | 1.1 |  |  |  |  |  | 1% (inactive) | 1 (inactive)
8 | Nc1ccc(S(=O)(=O)Nc2cnc3ccccc3n2)cc1 | 6.13 | 2 | 1.52 | 3.75 (inactive) | 113% (inactive) and 43.6% (inactive) | 98.9% and 97% | -0.3% (inactive) | 0.7 |  |  |  |  |  |  | 
9 | CCN1CCCC(OC(=O)C(c2ccccc2)c2ccccc2)C1 (stereo unspecified) | 7.33 | 1.5 | 1.15 | 12 (inactive) | 78.7% (inactive) and 105% (inactive) and 40.1% (inactive) | 75.6% and 65.9% and 85.9% | 0.6% (inactive) | 2.6 |  |  |  |  |  |  | 
10 | C=CCSCC1Nc2cc(Cl)c(S(N)(=O)=O)cc2S(=O)(=O)N1 (stereo unspecified) | -15.5 | 2 | 0.983 | 6.42 (inactive) | 134% (inactive) and 105% (inactive) and 42.5% (inactive) | 102% and 73.3% and 104% | 0.3% (inactive) | 0.6 |  |  |  |  |  |  | 
11 | Nc1ccc(C(=O)NCC(=O)O)cc1 | -9.5 | 2 | 1.33 | 1.83 (inactive) | 103% (inactive) and 157% (inactive) and 40.5% (inactive) | 101% and 82% and 89.7% | 0.5% (inactive) | 1.4 |  |  |  |  |  |  | 
12 | COc1c2occc2c(OC)c2c(=O)cc(C)oc12 | -7.03 | 2 | 0.597 | 22.1 (inactive) | 32.5% (inactive) and 95.1% (inactive) | 48.9% and 88.8% | 2.2% (inactive) | 0.4 |  |  |  |  |  |  | 
13 | CCCCC1(COC(=O)CCC(=O)O)C(=O)N(c2ccccc2)N(c2ccccc2)C1=O | -2.57 | 2 | 0.747 | 3.58 (inactive) | 87.9% (inactive) | 101% | 6.3% (inactive) | 4.7 |  |  |  |  |  |  | 
14 | CC(C(=O)O)c1ccc(C(=O)c2cccs2)cc1 (stereo unspecified) | 15.6 | 2 | 0.589 | 6.67 (inactive) | 81.3% (inactive) and 117% (inactive) and 42.2% (inactive) | 105% and 68.4% and 94.1% | -2.4% (inactive) | -0.7 |  |  |  |  |  |  | 
15 | O=C(Cn1ccnc1[N+](=O)[O-])NCCO | 16.4 | 2 | 0.925 | 5.17 (inactive) | 107% (inactive) and 46.8% (inactive) | 103% and 102% | -1.8% (inactive) | 0.3 |  |  |  |  |  |  | 
16 | CC(=O)NS(=O)(=O)c1ccc(N)cc1 | 16.9 | 2 | 1.16 | 17.3 (inactive) |  |  | -0.3% (inactive) | -0.1 | 1.03 (inactive) | -5% (inactive) | -5.05% (inactive) | 1.01 (inactive) |  |  | 
17 | Cc1cc2cc3c(C)cc(=O)oc3c(C)c2o1 | -15.5 | 2 | 0.635 | 6 (inactive) | 179% (inactive) and 284% (inactive) and 171% (inactive) | 95.9% and 75.4% and 91.9% | 2.9% (inactive) | 0.1 |  |  |  |  |  |  | 
